What all share (assay): yeast three-hybrid, YBZ-1, SC-Leu-His + 0.5 mM 3-AT, 4 days
What all share (settings): tags: N-Gal4 AD-HA kept; label: inside an RPR1-promoter hybrid RNA with tandem MS2 sites; ssRNA

One test addresses PUM1 PUF domain R4-TPA (Homo sapiens, UniProt Q14671 828-1176, N971T;H972P;Q975A). A digest of the protocol:
(§1)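 Pumilio-1 PUF domain libraries, randomized at the three base-contacting residues of each repeat, were co-expressed with matching RNA elements from a centromeric plasmid in strain YBZ-1, which carries a LexA–MS2 coat fusion and a HIS3 reporter. Transformants grew for four days on SC-Leu (input) or on SC-Leu-His + 0.5 mM 3-AT (selection), and the repeat regions were PCR-amplified and Illumina-sequenced. The interaction score is the log change in variant frequency from input to selection. That logarithm is base 2, with a pseudocount of 1 where a variant was absent.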

In another test the target is PUM1 PUF domain R4-SQS (Homo sapiens, UniProt Q14671 828-1176, N971S;H972Q;Q975S). The gist of the method: as §1
Another test deals with PUM1 PUF domain R5-CRR (Homo sapiens, UniProt Q14671 828-1176, Q1011R). A digest of the protocol: as §1
The target in a further test is PUM1 PUF domain R8-QWF (Homo sapiens, UniProt Q14671 828-1176, N1122Q;Y1123W;Q1126F). The gist of the method: as §1
For the next test, the target named is PUM1 PUF domain R8-KFM (Homo sapiens, UniProt Q14671 828-1176, N1122K;Y1123F;Q1126M). A digest of the protocol:
as §1

A further test has as its target PUM1 PUF domain R4-QPC (Homo sapiens, UniProt Q14671 828-1176, N971Q;H972P;Q975C). A digest of the protocol: as §1
The next test deals with PUM1 PUF domain R3-TRV (Homo sapiens, UniProt Q14671 828-1176, C935T;Q939V). A digest of the protocol:
as §1

In the next test the target is PUM1 PUF domain R8-RFA (Homo sapiens, UniProt Q14671 828-1176, N1122R;Y1123F;Q1126A). The gist of the method: as §1
In the next test the target is T1, PUM1 PUF domain R6-FYK (Homo sapiens, UniProt Q14671 828-1176, N1043F;Q1047K).
T1 sequence: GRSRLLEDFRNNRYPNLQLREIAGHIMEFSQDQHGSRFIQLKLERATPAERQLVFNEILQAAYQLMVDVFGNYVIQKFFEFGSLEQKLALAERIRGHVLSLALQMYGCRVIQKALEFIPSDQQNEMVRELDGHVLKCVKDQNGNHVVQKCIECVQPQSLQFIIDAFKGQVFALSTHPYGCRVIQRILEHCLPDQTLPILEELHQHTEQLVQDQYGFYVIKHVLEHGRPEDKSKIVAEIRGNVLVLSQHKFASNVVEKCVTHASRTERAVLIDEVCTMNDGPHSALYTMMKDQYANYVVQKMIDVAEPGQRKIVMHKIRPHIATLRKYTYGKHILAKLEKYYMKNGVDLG
A digest of the protocol:
as §1

The target of a further test is PUM1 PUF domain R5-RGN (Homo sapiens, UniProt Q14671 828-1176, C1007R;R1008G;Q1011N). The gist of the method:
as §1

In a further test the target is PUM1 PUF domain R3-SRW (Homo sapiens, UniProt Q14671 828-1176, C935S;Q939W). A digest of the protocol:
as §1

A further test addresses PUM1 PUF domain R7-ISR (Homo sapiens, UniProt Q14671 828-1176, S1079I;N1080S;E1083R). A digest of the protocol:
as §1

The target of a further test is PUM1 PUF domain R7-MSG (Homo sapiens, UniProt Q14671 828-1176, S1079M;N1080S;E1083G). The gist of the method: as §1
The target of the next test is T2, PUM1 PUF domain R6-TRE (Homo sapiens, UniProt Q14671 828-1176, N1043T;Y1044R;Q1047E).
T2 sequence: T1 sequence with F216T, Y217R, K220E
The gist of the method:
as §1

For a further test, the target named is PUM1 PUF domain R3-LSS (Homo sapiens, UniProt Q14671 828-1176, C935L;R936S;Q939S). The gist of the method: as §1

Experimental findings from paper PMC8384837, “Expanding the binding specificity for RNA recognition by a PUF domain” are described below.

Changes are numbered by the printed parent chain.

Sequence of PUM1 PUF domain R4-TPA (Q14671 828-1176 N971T/H972P/Q975A): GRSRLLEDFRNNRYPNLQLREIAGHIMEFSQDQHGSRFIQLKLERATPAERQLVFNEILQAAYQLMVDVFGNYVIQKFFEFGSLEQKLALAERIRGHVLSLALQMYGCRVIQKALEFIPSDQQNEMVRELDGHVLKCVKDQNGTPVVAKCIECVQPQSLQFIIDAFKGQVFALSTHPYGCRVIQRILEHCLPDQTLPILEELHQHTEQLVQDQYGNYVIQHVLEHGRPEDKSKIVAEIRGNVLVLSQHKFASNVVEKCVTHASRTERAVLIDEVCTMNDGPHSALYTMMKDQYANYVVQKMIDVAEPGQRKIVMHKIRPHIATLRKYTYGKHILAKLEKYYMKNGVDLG

Take “GGCUAGAACUAGUGGAUCCCCCGGCGCCCGGCGGCUCGAGCCCGGGUAAGUGUAAAUAGUCUGCAUGCCGCCGGGCGCCAUGCCUGCAGGUCGACUCUAGAAAACAUG”: the binding signal with PUM1 PUF domain R4-TPA is 3.35 log2 enrichment (interaction score); in the test with PUM1 PUF domain R4-SQS, 2.72 log2 enrichment (interaction score); with PUM1 PUF domain R5-CRR, 2.75 log2 enrichment (interaction score); in the test with PUM1 PUF domain R8-QWF, 2.1 log2 enrichment (interaction score); in the test with PUM1 PUF domain R8-KFM, 2.58 log2 enrichment (interaction score); in the test with PUM1 PUF domain R4-QPC it was 0.51 log2 enrichment (interaction score). Moreover, the binding signal is 2.47 log2 enrichment (interaction score) with PUM1 PUF domain R3-TRV; 5.72 log2 enrichment (interaction score) in the test with PUM1 PUF domain R8-RFA; 5.82 log2 enrichment (interaction score) with PUM1 PUF domain R6-FYK; 0.69 log2 enrichment (interaction score) in the test with PUM1 PUF domain R5-RGN; 2.61 log2 enrichment (interaction score) with PUM1 PUF domain R3-SRW.
For “GGCUAGAACUAGUGGAUCCCCCGGCGCCCGGCGGCUCGAGCCCGGGUAAGUUUAAAUAGUCUGCAUGCCGCCGGGCGCCAUGCCUGCAGGUCGACUCUAGAAAACAUG”, the binding signal with PUM1 PUF domain R7-ISR is 5.98 log2 enrichment (interaction score); with PUM1 PUF domain R7-MSG it was 3.37 log2 enrichment (interaction score).
For the sequence “GGCUAGAACUAGUGGAUCCCCCGGCGCCCGGCGGCUCGAGCCCGGGUAAGUGGAAAUAGUCUGCAUGCCGCCGGGCGCCAUGCCUGCAGGUCGACUCUAGAAAACAUG”, the binding signal with PUM1 PUF domain R6-TRE is 5.05 log2 enrichment (interaction score).
As to “GGCUAGAACUAGUGGAUCCCCCGGCGCCCGGCGGCUCGAGCCCGGGUAAGUGUAAUUAGUCUGCAUGCCGCCGGGCGCCAUGCCUGCAGGUCGACUCUAGAAAACAUG”, the binding signal in the test with PUM1 PUF domain R3-LSS is 3.25 log2 enrichment (interaction score); with PUM1 PUF domain R3-TRV it was 2.79 log2 enrichment (interaction score).
